# According to PubChem BioAssay (NCI):
# About 79,000 compounds went through this panel and 15% of them were active in at least one assay; those are over-represented in the sample as a whole. Values without a mark were called inactive. The source made the active and inactive calls. Rule as the data show it: active = growth inhibition above about 70%; inactive = the rest.
# Columns and labels:
# [1] = NCI Yeast Anticancer Drug Screen. Data for the rad50 strain (AID 155);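 also: 0% = growth of vehicle-only cultures of the same strain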; details: S. cerevisiae rad50 strain growth inhibition; at 50.0 µM; stronger effect = higher value
# In short: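 Relative growth inhibition (compound vs vehicle) was measured in yeast with a defined repair-gene alteration.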
# [2] = NCI Yeast Anticancer Drug Screen. Data for the mec2-1 strain (AID 157); details: S. cerevisiae mec2-1 strain, at 50.0 µM, stronger effect = higher value
# In short: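 Yeast mec2-1 mutant treated with compound. Readout: growth inhibition vs vehicle controls.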
# [3] = NCI Yeast Anticancer Drug Screen. Data for the sgs1 mgt1 strain (AID 161);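 also: 0% = growth of cultures given vehicle only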; details: S. cerevisiae sgs1 mgt1 strain, at 50.0 µM, stronger effect = higher value
# In short: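 Genetically altered yeast, compound exposure, growth inhibition relative to vehicle.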
# [4] = NCI Yeast Anticancer Drug Screen. Data for the cln2 rad14 strain (AID 165);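 also: 0% = growth equal to vehicle treated cultures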; details: S. cerevisiae cln2 rad14 strain, at 50.0 µM, stronger effect = higher value
# In short: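 cln2 rad14 yeast strain; compound exposure; growth inhibition read vs vehicle controls.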
# [5] = NCI Yeast Anticancer Drug Screen. Data for the bub3 strain (AID 167); details: S. cerevisiae bub3 mutant strain, at 50.0 µM, stronger effect = higher value
# In short: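 Screening used yeast with an engineered genetic alteration affecting cell cycle control. Compound-exposed cultures were compared with vehicle cultures, and reduced growth was taken as inhibition.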
# [6] = NCI Yeast Anticancer Drug Screen. Data for the mlh1 rad18 strain (AID 175); details: S. cerevisiae mlh1 rad18 strain growth inhibition; at 50.0 µM; stronger effect = higher value
# In short: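 Yeast w/ defined DNA-repair lesions; compound exposure; growth vs vehicle controls → % inhibition.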
SMILES,growth inhibition [1],growth inhibition [2],growth inhibition [3],growth inhibition [4],growth inhibition [5],growth inhibition [6]
O=C1OC2(OC2c2ccccc2)c2ccccc21 (stereo unspecified),0.25%,-8.95%,-37.2%,-15.2%,-29.8%,-22.1%
CNCc1ccccc1,-1.25%,-2.8%,-21%,-23%,-19.8%,-3.4%
O=C(NN1C(=O)CSC1c1ccc(F)cc1)c1ccncc1 (stereo unspecified),-4.2%,1.1%,4.15%,-6.75%,7.95%,11.8%
c1ccc(-c2csnn2)cc1,-8.6%,-12.2%,-4.05%,-17.8%,-13.4%,-11.8%
O=C(/C=C(/CC(O)(c1ccccc1)c1ccccc1)Nc1ccccc1)c1ccccc1,10.3%,-2.7%,-6.4%,2.35%,-1.2%,-2.1%
NC(=O)/C=C/C(N)=O,13.6%,-9.45%,-16.7%,-13.5%,-5.05%,2.7%
OC(CI)C1OCOC(CI)C1O (stereo unspecified),-11.7%,3.65%,10.7%,-26.5%,-3.75%,16.4%
COc1ccc(CCNC(=O)c2cccc(Cl)c2)cc1OC,-7.05%,-28.9%,-23.1%,-44.6%,-22%,-12.2%
Cc1cc(=O)n(-c2ccccc2)c(=O)n1-c1nc2ccccc2[nH]1,19%,-8.4%,14.7%,3.65%,-4.35%,32%
Cc1cc(Cl)nc(/N=C(\N)Nc2ccc(Cl)c(Cl)c2)n1,-1.95%,5.45%,-1.05%,-11.7%,6.1%,7.6%
OCCN(Cc1ccccc1)Cc1ncccc1O,9.35%,-27.1%,-11.4%,8.85%,-3.9%,5.7%
CC1(C)CCCOc2cccc(c2)OCCCC(C)(C)C1=O,14.5%,-1.7%,-9.05%,27.1%,28.8%,25.9%
NC(=O)[C@@H]1CCCN1C(=O)c1cccnc1,-14.9%,-18.2%,-12.9%,-14.7%,4.75%,-13%
O=CNc1ccccc1Cc1ccccc1,13.2%,-24%,4.5%,7.85%,4.25%,1.65%
C[N+](C)(CCNc1ccc(NCC[N+](C)(C)Cc2ccc([N+](=O)[O-])cc2)c2c1C(=O)c1c(O)ccc(O)c1C2=O)Cc1ccc([N+](=O)[O-])cc1,72.2% (active),84.6% (active),77.9% (active),78.1% (active),76.7% (active),76.8% (active)
COc1ccc(CCNC(=O)C(=O)c2c[nH]c3ccccc23)cc1OC,12.6%,18.8%,22.4%,14.3%,9.55%,25.2%
[N-]=[N+]=Nc1ccccc1Oc1ccccc1,9.85%,-18.1%,5.15%,17.7%,-16.6%,10.5%
Cc1ncnc(N)c1N,18.3%,14.2%,8.95%,26.1%,18.1%,2.8%
CC(=O)OCC1OC(n2c(C)c(N=Nc3ccc(C)cc3)c(C)c(C#N)c2=S)C(OC(C)=O)C(OC(C)=O)C1OC(C)=O (stereo unspecified),-8.05%,-14.4%,11.9%,2.65%,-10.8%,-2.75%
O=C(O)c1ccccc1SC(Sc1ccccc1C(=O)O)c1cccs1,12.4%,-9.65%,3.75%,-4.55%,6.25%,4%
CCCCC1NNC(CCCC)NN1 (stereo unspecified),2.8%,-15.2%,-18.8%,-25.8%,-6.3%,-1.4%

SMILES,growth inhibition [1],growth inhibition [2],growth inhibition [3],growth inhibition [4],growth inhibition [5],growth inhibition [6]
COc1ccc2c(c1)CCC(OS(=O)(=O)CC13CCC(CC1=O)C3(C)C)C2=O (stereo unspecified),-9.15%,5%,-15.2%,-10.7%,-21.9%,-0.45%
CC1CCOC(c2ccc(C(C)C)cc2)O1 (stereo unspecified),8.4%,-2.4%,2.9%,-9.9%,9.45%,-0.15%
Cc1c(-c2coc(-c3ccc(Cl)cc3)n2)c(=O)n(-c2ccccc2)n1C,-7.85%,-43.2%,-22.1%,-9.9%,7.4%,-6.6%
CCOc1ccccc1Nc1nc(C)c(C(=O)CC(=O)C(=O)Nc2ccccc2)s1,45.9%,5.4%,28.2%,9.45%,29.9%,12.9%
N#CC(NC12CC3CC(CC(C3)C1)C2)c1ccc2c(c1)OCO2 (stereo unspecified),-14.9%,-5.6%,-20.9%,-17.1%,-47.8%,-44.4%
O=C1c2ccccc2C(=O)c2c(Cl)ccc(O)c21,3.15%,11.2%,3.8%,0.1%,30.4%,19.9%
S=C(Nc1ccc2ccccc2c1)Nc1ccc2ccccc2c1,22%,10.9%,14.4%,-30.6%,5.4%,-2%
O=C(CNc1ccc(Cl)cc1Cl)NC1C=Cc2ccc(S(=O)(=O)Nc3ccc(Cl)cc3Cl)cc2C1=O (stereo unspecified),34.5%,20.4%,44%,14.2%,29.1%,33.1%
COC1OC2COC(c3ccccc3)OC2C(OS(=O)(=O)c2ccc(Br)cc2)C1OS(=O)(=O)c1ccc(Br)cc1 (stereo unspecified),-10.5%,13.7%,-1.3%,-14.7%,-11.8%,21.6%
CC1C(=O)N2C(=O)C(C)C(C)C(=O)N2C(=O)C1C (stereo unspecified),1.8%,-6.25%,7.9%,-12.8%,3.85%,-12.5%
O=C(NCc1ccco1)Nc1ccccc1Cl,-24.9%,-0.2%,-6.2%,45.8%,4.25%,-11%
CCCCCCc1cc2c(C)c(C)c(=O)oc2cc1OCCCOc1cc2oc(=O)c(C)c(C)c2cc1CCCCCC,-17.9%,-24.9%,-12.5%,35.5%,-11.8%,-46.3%
Oc1cccc2ccc[n+](CCc3ccccc3)c12,1.4%,9.15%,8.7%,-13.5%,-5.9%,31.6%
CCCOC(=O)C(=O)OCCC,2.15%,21.6%,-23.8%,-6%,-11.3%,-9.2%
CC1(C)OB(O)OC1(C)C,-10.4%,12.7%,-35.2%,14.6%,-0.9%,-9.7%
CCC(C)Nc1ccc(NS(=O)(=O)CCl)cc1 (stereo unspecified),54%,6.3%,13.3%,4.25%,6.6%,8.9%
CCNC(=O)OC(C)C(O)c1ccccc1 (stereo unspecified),0.05%,11.6%,33.2%,6.8%,-19.6%,29.2%
Brc1c(NC2=NCCN2)ccc2nccnc12,6.2%,5.1%,-24%,-6.45%,-22.1%,-56.9%
CCOC(=O)/C(C#N)=C\NC(=O)NC,3%,2.3%,2.2%,-18.4%,-5.25%,-0.5%
COC(=O)C1=C(\O)C[C@@]2(C)CC[C@@H](C(=O)OC)C2C/C=C\1C(=O)OC (stereo partly specified),-4.75%,-6.25%,0.05%,11.1%,-8.6%,34.8%
